Measured values: PubChem BioAssay (NCI)
The panel holds about 79,000 compounds, 15% with a hit somewhere; the sample as a whole holds those more often. Values without a mark were called inactive. Calls of active or inactive are those of the source. Cut-off read from the data, not from the text of the source: active = growth inhibition above about 70%; inactive = the rest.

Key:
[1] = NCI Yeast Anticancer Drug Screen. Data for the rad52 strain (AID 147);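 note: 0% = growth of vehicle-treated control cultures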; details: S. cerevisiae rad52 mutant growth inhibition, stronger effect = higher value
In short: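 Read-out: growth inhibition versus vehicle-treated controls. Cells were a DNA repair-deficient yeast strain treated with compounds.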

[2] = NCI Yeast Anticancer Drug Screen. Data for the wt1 strain (AID 149);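 note: 0% = growth of vehicle-treated wt1 cultures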; details: S. cerevisiae wt1 strain (SPY 50644) growth inhibition, stronger effect = higher value
In short: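 Compounds are added to wt1 yeast cultures. Growth is then measured. Inhibition is expressed relative to vehicle-treated controls.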

[3] = NCI Yeast Anticancer Drug Screen. Data for the rad50EPP+ strain (AID 151);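 note: 0% = growth of vehicle-treated control cultures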; details: S. cerevisiae rad50 mutant strain, stronger effect = higher value
In short: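 Growth inhibition read against vehicle controls in rad50EPP+ yeast, a strain altered in DNA damage repair, after compound exposure.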

[4] = NCI Yeast Anticancer Drug Screen. Data for the mgt1 strain (AID 153); details: S. cerevisiae mgt1 mutant growth inhibition, stronger effect = higher value
In short: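 mgt1 yeast grown with test compound; read-out is growth inhibition versus vehicle-treated cultures.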

[5] = NCI Yeast Anticancer Drug Screen. Data for the rad50 strain (AID 155);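 note: 0% = growth of vehicle-only cultures of the same strain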; details: S. cerevisiae rad50 strain growth inhibition, stronger effect = higher value
In short: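 Inhibition values express reduced yeast growth in compound-treated cultures relative to vehicle-treated controls.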

[6] = NCI Yeast Anticancer Drug Screen. Data for the mec2-1 strain (AID 157); details: S. cerevisiae mec2-1 strain, stronger effect = higher value
In short: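 Yeast mec2-1 mutant treated with compound. Readout: growth inhibition vs vehicle controls.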

[7] = NCI Yeast Anticancer Drug Screen. Data for the rad14 strain (AID 159);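 note: 0% = growth of vehicle-treated control cultures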; details: S. cerevisiae rad14 strain growth inhibition, stronger effect = higher value
In short: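 A mutant yeast strain defective in DNA damage repair is treated with compound; inhibition of its growth is scored against untreated, vehicle-exposed cultures.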

[8] = NCI Yeast Anticancer Drug Screen. Data for the sgs1 mgt1 strain (AID 161);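 note: 0% = growth of cultures given vehicle only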; details: S. cerevisiae sgs1 mgt1 strain, stronger effect = higher value
In short: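 Genetically altered yeast, compound exposure, growth inhibition relative to vehicle.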

[9] = NCI Yeast Anticancer Drug Screen. Data for the CLN2oe strain (AID 163);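 note: 0% = growth of vehicle-only control cultures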; details: S. cerevisiae CLN2oe strain, stronger effect = higher value
In short: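 Read-out: yeast growth inhibition, expressed relative to vehicle-only controls. The strain bears an engineered cell-cycle alteration.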

[10] = NCI Yeast Anticancer Drug Screen. Data for the cln2 rad14 strain (AID 165);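 note: 0% = growth equal to vehicle treated cultures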; details: S. cerevisiae cln2 rad14 strain, stronger effect = higher value
In short: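 cln2 rad14 yeast strain; compound exposure; growth inhibition read vs vehicle controls.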

[11] = NCI Yeast Anticancer Drug Screen. Data for the bub3 strain (AID 167); details: S. cerevisiae bub3 mutant strain, stronger effect = higher value
In short: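 Steps: expose the mutant yeast strain to compound; grow alongside vehicle-treated cultures; measure growth; express inhibition against the vehicle cultures.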

[12] = NCI Yeast Anticancer Drug Screen. Data for the wt2 strain (AID 169);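 note: 0% = growth of vehicle-treated yeast cultures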; details: S. cerevisiae wt2 strain growth inhibition, stronger effect = higher value
In short: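 Read-out: growth inhibition versus vehicle-treated control cultures after compound exposure of the yeast strain.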

[13] = NCI Yeast Anticancer Drug Screen. Data for the mlh1 strain (AID 171);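 note: 0% = growth of vehicle-treated control cultures of the same strain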; details: S. cerevisiae mlh1 strain growth inhibition, stronger effect = higher value
In short: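 Read-out: growth inhibition versus vehicle controls. Strain: engineered yeast with a defined DNA repair or cell cycle defect, compound-treated.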

[14] = NCI Yeast Anticancer Drug Screen. Data for the sgs1 strain (AID 173);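 note: 0% = growth of vehicle-only control cultures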; details: S. cerevisiae sgs1 mutant, stronger effect = higher value
In short: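 Read-out: yeast growth inhibition relative to vehicle controls, following compound exposure of a strain with a defined DNA repair/cell cycle alteration.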

[15] = NCI Yeast Anticancer Drug Screen. Data for the mlh1 rad18 strain (AID 175); details: S. cerevisiae mlh1 rad18 strain growth inhibition, stronger effect = higher value
In short: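 Yeast w/ defined DNA-repair lesions; compound exposure; growth vs vehicle controls → % inhibition.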

[16] = NCI Yeast Anticancer Drug Screen. Data for the rad18 strain (AID 177); details: S. cerevisiae rad18 mutant growth inhibition, stronger effect = higher value
In short: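 Readout: growth inhibition vs vehicle controls. Cells: genetically altered yeast strain, DNA repair defect.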

[17] = at 5.0 µM (retest, dose inferred, filed as 0.5)
[18] = at 50.0 µM (retest, dose inferred, filed as 5.0)

In the case of `O=C(CC(=O)n1nc(-c2ccccc2)c(N=Nc2ccccc2C(=O)O)c1-c1ccccc1)Nc1ccc(Cl)cc1`, the growth inhibition ([1]; at 1.2 µM) is reported as -2%, the growth inhibition ([1]; at 3.7 µM) is reported as -1% and the growth inhibition ([1]; at 11.0 µM) is reported as -1%. It also gave a growth inhibition ([1]; at 33.0 µM) of -2%, a growth inhibition ([1]; at 100.0 µM) of 8% and a growth inhibition ([2]; at 1.2 µM) of -1%. The growth inhibition ([2]; at 3.7 µM) was -4%, the growth inhibition ([2]; at 11.0 µM) was -3% and the growth inhibition ([2]; at 33.0 µM) was -4%. The growth inhibition ([2]; at 100.0 µM) was -4%, the growth inhibition ([3]; at 1.2 µM) was 2% and the growth inhibition ([3]; at 3.7 µM) was 6%. It also gave a growth inhibition ([3]; at 11.0 µM) of 15%, a growth inhibition ([3]; at 33.0 µM) of 23% and a growth inhibition ([3]; at 100.0 µM) of 37%. The growth inhibition ([4]; at 1.2 µM) was -2%, the growth inhibition ([4]; at 3.7 µM) was -3% and the growth inhibition ([4]; at 11.0 µM) was -5%. The growth inhibition ([4]; at 33.0 µM) was -6%, the growth inhibition ([4]; at 100.0 µM) was 7% and the growth inhibition ([5]; at 1.2 µM) was -2%. The growth inhibition ([5]; at 3.7 µM) was 1%, the growth inhibition [5, 17] was 7% and the growth inhibition ([5]; at 11.0 µM) was 1%. For the same compound, the growth inhibition ([5]; at 33.0 µM) was 2%, the growth inhibition [5, 18] was 16% and the growth inhibition ([5]; at 50.0 µM) was 49%. It also gave a growth inhibition ([5]; at 100.0 µM) of 14%, a growth inhibition ([6]; at 1.2 µM) of -2% and a growth inhibition ([6]; at 3.7 µM) of -1%. For the same compound, the growth inhibition [6, 17] was 3%, the growth inhibition ([6]; at 11.0 µM) was -2% and the growth inhibition ([6]; at 33.0 µM) was -3%. The growth inhibition [6, 18] was 4%, the growth inhibition ([6]; at 50.0 µM) was 36.2% and the growth inhibition ([6]; at 100.0 µM) was 2%. It also gave a growth inhibition ([7]; at 1.2 µM) of -1%, a growth inhibition ([7]; at 3.7 µM) of 2% and a growth inhibition ([7]; at 11.0 µM) of 3%. It also gave a growth inhibition ([7]; at 33.0 µM) of 3%, a growth inhibition ([7]; at 100.0 µM) of 29% and a growth inhibition [8, 17] of -5%. The growth inhibition [8, 18] was 20%, the growth inhibition ([8]; at 50.0 µM) was 41.7% and the growth inhibition ([9]; at 1.2 µM) was -4%. The growth inhibition ([9]; at 3.7 µM) was -3%, the growth inhibition ([9]; at 11.0 µM) was -7% and the growth inhibition ([9]; at 33.0 µM) was -10%. For the same compound, the growth inhibition ([9]; at 100.0 µM) was -15%, the growth inhibition [10, 17] was 2% and the growth inhibition [10, 18] was 24%. The growth inhibition ([10]; at 50.0 µM) was 9.4%, the growth inhibition ([11]; at 1.2 µM) was 8% and the growth inhibition ([11]; at 3.7 µM) was 15%. It also gave a growth inhibition [11, 17] of 6%, a growth inhibition ([11]; at 11.0 µM) of 28% and a growth inhibition ([11]; at 33.0 µM) of 46%. For the same compound, the growth inhibition [11, 18] was 71% (active), the growth inhibition ([11]; at 50.0 µM) was 88.7% (active) and the growth inhibition ([11]; at 100.0 µM) was 72% (active). For the same compound, the growth inhibition ([12]; at 1.2 µM) was -3%, the growth inhibition ([12]; at 3.7 µM) was -3% and the growth inhibition ([12]; at 11.0 µM) was -3%. It also gave a growth inhibition ([12]; at 33.0 µM) of -6%, a growth inhibition ([12]; at 100.0 µM) of 4% and a growth inhibition ([13]; at 1.2 µM) of -2%. For the same compound, the growth inhibition ([13]; at 3.7 µM) was -3%, the growth inhibition ([13]; at 11.0 µM) was -3% and the growth inhibition ([13]; at 33.0 µM) was -6%. The growth inhibition ([13]; at 100.0 µM) was 6%, the growth inhibition ([14]; at 1.2 µM) was -2% and the growth inhibition ([14]; at 3.7 µM) was -1%. The growth inhibition ([14]; at 11.0 µM) was 1%, the growth inhibition ([14]; at 33.0 µM) was 0% and the growth inhibition ([14]; at 100.0 µM) was 21%. It also gave a growth inhibition [15, 17] of -11%, a growth inhibition [15, 18] of 43% and a growth inhibition ([15]; at 50.0 µM) of 36%. The growth inhibition ([16]; at 1.2 µM) was -4%, the growth inhibition ([16]; at 3.7 µM) was -1% and the growth inhibition ([16]; at 11.0 µM) was 3%. It also gave a growth inhibition ([16]; at 33.0 µM) of 6% and a growth inhibition ([16]; at 100.0 µM) of 43%.
